Compound activity (PubChem BioAssay)
Only some compounds are listed: those with a hit (about 3.8% of all), similar ones and a draw of the others.
ADAM10 inh – human ADAM10 inhibitors, primary screen, biochemical, QFRET, HTS | recombinant ADAM10, EDANS/DABCYL FRET peptide cleavage, 3 h | inhibition, % at 7 µM | actives 0.62% (n = 370,000);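 active = inhibition above a per-campaign cutoff equal to the mean of compounds falling between control-based bounds plus 3 SD, cut at about 20% in these data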;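 also: 0% = DMSO wells while the 100% control is not disclosed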
Target sequence (O14672 214-748 limits assumed): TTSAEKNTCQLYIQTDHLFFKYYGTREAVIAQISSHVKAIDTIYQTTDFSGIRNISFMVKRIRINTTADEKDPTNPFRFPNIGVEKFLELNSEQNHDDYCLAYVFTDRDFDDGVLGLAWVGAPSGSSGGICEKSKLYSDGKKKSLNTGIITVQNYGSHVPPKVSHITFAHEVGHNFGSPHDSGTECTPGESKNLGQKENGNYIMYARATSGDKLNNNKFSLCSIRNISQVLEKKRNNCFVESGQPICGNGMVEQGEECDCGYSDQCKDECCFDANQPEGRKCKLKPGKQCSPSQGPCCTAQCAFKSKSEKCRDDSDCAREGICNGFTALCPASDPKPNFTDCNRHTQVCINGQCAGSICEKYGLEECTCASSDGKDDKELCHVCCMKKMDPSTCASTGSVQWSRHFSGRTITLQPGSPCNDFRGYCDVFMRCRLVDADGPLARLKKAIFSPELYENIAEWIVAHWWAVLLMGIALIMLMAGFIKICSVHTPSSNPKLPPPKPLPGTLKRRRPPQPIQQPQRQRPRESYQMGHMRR
FGF22 binding – binders of human FGF22 protein, primary screen, FGF22 synaptogenesis inhibitor project, biophysical, thermal shift, single point | recombinant FGF22 thermal shift, SYPRO orange fluorescence; percent of sucrose octasulfate shift, DMSO zero | activity (Tm shift, normalised), % at 9.99 µM | actives 1.5% (n = 340,000);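 active = mean Tm shift, scaled 0 neutral to 100 positive control, at about 1.3% or above, every replicate too, limit read from the data; inconclusive = no clear call, values can overlap the other calls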
Target sequence (Q9HCT0 whole entry, looked up): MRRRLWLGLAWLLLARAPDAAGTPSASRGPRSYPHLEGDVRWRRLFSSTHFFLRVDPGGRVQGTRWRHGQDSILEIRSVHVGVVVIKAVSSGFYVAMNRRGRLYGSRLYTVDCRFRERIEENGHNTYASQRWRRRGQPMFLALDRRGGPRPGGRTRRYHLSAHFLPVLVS
Ecoli rRNA inh – reduced GFP signal of wild-type E. coli, primary screen, bacterial rRNA inhibitor project, GFP/RFP fluorescence, OD600, single point; E. coli WT GFP vs humanized-ribosome RFP mutants, 24 h; hits give low values; DMSO median 0, no signal -100; GFP signal change (wild-type ribosome), % (concentration not given with the values); actives 1.6% (n = 350,000); AID 720706, 2013;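 active = significant combined selectivity score with lowered wild-type GFP, culture density cut under 30%, mutant RFP and density less affected; inactive = any of these conditions unmet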
ADAM17 inh – ADAM17 inhibitors, primary screen, biochemical, QFRET | Disintegrin and metalloproteinase domain-containing protein 17 (Homo sapiens), P78536 | recombinant ADAM17, EDANS/DABCYL FRET peptide cleavage | inhibition, % at 6.95 µM | actives 0.83% (n = 370,000) | AID 720648, 2013;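 active = inhibition above the mean of compounds lying between control limits plus 3 SD, set per campaign, cut at about 8.5% in these data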;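 also: 0% = DMSO-only wells as the low control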
proKLK7 act – proKLK7 zymogen activators, primary screen, biochemical, fluorescence intensity; purified proKLK7, EDANS-DABCYL substrate fluorescence; 100% is mature enzyme control, 0% vehicle; actives 0.9% (n = 370,000); Kallikrein-7 (Homo sapiens), P49862; activation, % at 7 µM;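 active = activation above the mean of all tested compounds plus 3 SD, computed per campaign excluding outliers beyond control limits, cut at about 13% in these data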
AID977621 – growth inhibition of wild-type GFP E. coli, dose response, H69 mutant RFP, cherry-pick; shares compounds with Ecoli rRNA inh; E. coli wild-type GFP strain growth, fluorescence, 24 h; activity change, negative = inhibition at 50 µM; 1,900 tested, under 10 active; AID 977621, 2014;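 active = Wild-type ribosome reporter drop at least double the humanized mutant ribosome reporter drop, growth loss under a set limit; inconclusive = no clear call, values can overlap the other calls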;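 also: wild-type GFP and H69 mutant RFP strains grown together 50/50 in each well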
AID977628 – E. coli growth inhibition, wild-type GFP versus h24 humanized RFP strain, dose response, h24 mutant RFP vs wild-type GFP, cherry-pick | shares compounds with Ecoli rRNA inh | E. coli WT GFP strain growth, fluorescence, 24 h | activity change, negative = inhibition at 50 µM | 1,900 tested, under 10 active | AID 977628, 2014;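 active = compound lowering the normal-ribosome reporter at least twice as much as the humanized-ribosome reporter, growth loss under a set limit; inconclusive = no clear call, values can overlap the other calls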;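 also: wild-type GFP and h24 humanized RFP strains co-cultured 1 to 1 per well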
An asterisk follows results filed as active; ? = inconclusive; · = no result shown.

SMILES | ADAM10 inh | FGF22 binding | Ecoli rRNA inh | ADAM17 inh | proKLK7 act | AID977621 | AID977628
Cc1cccc(OCCn2c(=O)oc3ccc(C)cc32)c1 | -3.4 | 0.1 | -26.9* | -4.3 | 0.0 | 2.74 | -1.28
Cc1ccc(NC(=O)CN2C(=O)N/C(=C/c3cc(C)n(-c4ccc(C(=O)O)cc4)c3C)C2=O)cc1 | -38.0 | 1.2 | 14.5 | -12.3 | 1.7 | · | ·
O=C(NCCC1=CCCCC1)c1ccc(Cl)c(S(=O)(=O)Nc2ccccc2)c1 | -0.1 | 0.0 | -20.5* | 4.0 | -0.2 | -12.8 | ·
C[C@@H]1CCCCO[C@H](CN(C)C(=O)c2ccncc2)[C@H](C)CN([C@H](C)CO)C(=O)c2cc(NC(=O)c3ccccc3)ccc2O1 | · | 0.0 | 1.0 | · | · | · | ·
COc1cccc(NC(=O)c2ccc(NCCCN3CCC(C)CC3)c([N+](=O)[O-])c2)c1 | 7.3 | -0.3 | -25.4* | -0.2 | 0.4 | -3.49 | ?
C[C@H]1CN([C@@H](C)CO)C(=O)c2cc(NS(=O)(=O)c3ccc(Cl)cc3)ccc2O[C@@H]1CN(C)S(=O)(=O)c1ccc(F)cc1 | · | -0.3 | -3.7 | · | · | · | ·
COc1ccc(-c2csc(C)n2)cc1Br | 0.8 | -0.1 | -29.4* | -2.0 | 0.3 | -17.4 | -12.6
Cc1cc(N2CCN(C)CC2)nc2ccc(NC(=S)N3CCN(c4ccc(F)cc4)CC3)cc12 | -276.9 | -0.1 | 4.3 | -96.2 | 6.7 | · | ·
CC1CCC2(CC1)SCC(=O)N2c1ccc(F)cc1 (centres undefined) | -5.8 | -0.1 | -19.1* | -3.7 | -0.3 | -3.03 | -8.17
O=C(Cc1ccc(Cl)cc1)c1ccc(O)cc1 | 4.0 | 0.0 | -37.2* | -1.9 | 0.0 | -3.61 | ?
C[C@H]1CN([C@@H](C)CO)S(=O)(=O)c2ccc(C#Cc3ccc(F)cc3)cc2O[C@@H]1CN(C)C(=O)CN(C)C | · | -0.9 | -1.5 | · | · | · | ·
O=c1[nH]c2cc([N+](=O)[O-])ccc2c2ccccc12 | -13.2 | -0.2 | -12.6* | -1.8 | 0.0 | -1.99 | ?
Cc1ccccc1-c1nc(CS(=O)(=O)CC(=O)N2CCCCC2)c(C)o1 | -4.0 | 0.0 | -19.1* | -2.9 | -0.3 | -0.963 | -6.11
Cc1cccc(-c2nnc(SCC(=O)Nc3ccc(OCc4ccccc4)cc3)n2Cc2ccco2)c1 | 10.6 | · | · | 4.3 | 1.0 | · | ·
CCn1cc([N+](=O)[O-])c(C(=O)N2N=C(c3ccc(OC)cc3OC)CC2c2ccccc2O)n1 (centres undefined) | 8.2 | -0.6 | -0.5 | 2.6 | 0.1 | · | ·
O=C(COc1cccc2c1CCN(Cc1ccccc1F)C2=O)N1CCCCC1 | 3.4 | 42.6 | -39.0* | -3.8 | 0.4 | · | ?
COc1ccc(C(=O)n2cnc3ccccc32)cc1[N+](=O)[O-] | -2.0 | 0.0 | -27.1* | 4.2 | -0.6 | 5.43 | 4.37
Cc1ccc(C(=O)C2Oc3ccccc3C3CC(c4ccc(C)cc4)=NN23)cc1 (centres undefined) | 2.6 | -0.6 | -17.1* | -0.1 | 0.1 | 3.98 | 0.038
CC(C)NC(=O)Nc1ccc2c(c1)C(=O)N(C)[C@@H]1CC[C@H](CC(=O)Nc3ccccc3)O[C@@H]1CO2 | · | -0.1 | 0.7 | · | · | · | ·
COCCCN1C(=O)C(=O)/C(=C(/O)c2ccc(S(=O)(=O)N3CCCCC3)cc2)C1c1ccc(O)c(OC)c1 (centres undefined) | 5.4 | -0.1 | 8.0 | 2.4 | 0.2 | · | ·
COc1cccc(NC(=O)c2ccc(C(=O)c3ccccc3)o2)c1 | 2.3 | 0.1 | -33.1* | -0.6 | -0.1 | -14.5 | ·
CCOC(=O)c1cc2nc(-c3ccccc3)cc(C)n2n1 | -143.7 | -0.1 | -29.0* | -59.2 | 7.7 | -19.2 | ?
CC(=O)Nc1cccc2c1O[C@H](CN(C)C(=O)NC(C)C)[C@@H](C)CN(C)C2=O | · | · | -0.6 | · | · | · | ·
Cc1cc(C(=O)Nc2cccc3c2O[C@@H](CN(C)S(=O)(=O)c2ccccc2)[C@H](C)CN([C@H](C)CO)C3=O)n(C)n1 | · | -0.2 | 2.1 | · | · | · | ·
COc1ccc(NC(=O)CCS(=O)(=O)c2ccccc2Cl)cc1S(=O)(=O)Nc1ccc(Cl)cc1 | 5.9 | -0.1 | -19.4* | 1.0 | 0.7 | -7.71 | ·
SMILES | ADAM10 inh | FGF22 binding | Ecoli rRNA inh | ADAM17 inh | proKLK7 act | AID977621 | AID977628
Cc1nc(Nc2ccccc2Cl)sc1C(=O)Nc1ccccc1 | 1.1 | -0.1 | -41.8 | 2.4 | 0.2 | · | ·
CCC(CO)Oc1cc(NC(=O)c2ccccc2F)c2ncn(C(C)C)c2c1 (centres undefined) | -4.3 | 0.2 | -20.2* | -1.8 | 1.0 | · | ?
CCOC(=O)Cc1csc(NC(=O)CSc2nnc(C)n2C)n1 | 5.5 | · | · | -2.4 | -0.6 | · | ·
CC1(c2ccc3ccccc3c2)NC(=O)N(CC(=O)N2CCN(c3ccccc3O)CC2)C1=O (centres undefined) | 10.5 | -0.5 | -19.6* | 3.5 | -0.1 | -4.59 | -6.53
O=C(c1ccccc1)C1CN(Cc2ccccc2)CCC1(O)c1ccccc1 (centres undefined) | -8.4 | 0.2 | -17.5* | -4.0 | 0.0 | -0.751 | ·
COc1ccccc1NC(=O)N1CCCCN2[C@@H](CO)[C@@H](c3ccc(C#CC4CC4)cc3)[C@@H]2C1 | · | -0.2 | · | · | · | · | ·
Cc1cccc(NC(=O)CS(=O)(=O)c2cn(CC(=O)N3CCOCC3)c3ccccc23)c1 | 1.7 | 0.0 | 9.8 | -3.3 | 0.7 | · | ·
O=S(=O)(Nc1ccc2c3c(cccc13)CC2)c1ccc(F)cc1 | 9.4 | · | · | 2.3 | 0.5 | · | ·
Cc1ccc(S(=O)(=O)NCc2c(-c3ccccc3)noc2C)cc1 | 1.3 | -0.2 | -23.2* | -2.4 | -0.4 | -8.59 | -18
C[C@@H]1CN([C@H](C)CO)S(=O)(=O)c2ccc(C3=CCCCC3)cc2O[C@@H]1CN(C)C(=O)Nc1ccc2c(c1)OCO2 | · | 0.9 | -0.1 | · | · | · | ·
CCC(=O)Nc1nc(CC(=O)Nc2ccccc2OC)cs1 | 7.9 | · | · | -5.0 | 0.3 | · | ·
Cc1ccc(OCC(=O)Nc2ccc(S(=O)(=O)NC3=NCCCCC3)cc2)cc1 | -12.9 | 0.1 | 1.0 | -3.4 | -0.2 | · | ·
COc1ccc(CNC(=O)CC(C)c2ccccc2)cc1 (centres undefined) | -12.6 | 0.1 | 1.9 | -7.5 | -0.4 | · | ·
COc1ccc(-c2csc3ncn(-c4ccc(C)cc4)c(=O)c23)cc1OC | 6.9 | -0.1 | -22.7* | -0.6 | 0.9 | ? | ·
O=[N+]([O-])c1ccc(NCCNCCOc2nonc2-c2ccccc2)c([N+](=O)[O-])c1 | 9.5 | 0.0 | -21.0* | 4.8 | -0.4 | 5.63 | -0.84
CC(C)Nc1nnc(SCC(=O)Nc2sccc2C#N)s1 | -2.6 | 0.1 | -25.4* | -3.1 | -0.4 | · | ?
